{
  "source": "PubChem BioAssay AID463173",
  "about": "(ICCB-Longwood Screening Facility, Harvard Medical School, 2010)",
  "note": "About 4,300 (8.3%) of roughly 52,000 compounds were called active. This excerpt belongs to a sample that is enriched for actives. A number with no mark means an inactive call. No stated cut-off is given here; in the data, active means survival mostly below about 52% (no sharp cut-off); inactive means mostly above about 56%.",
  "data": [
    {"system": "DeltatarO mutant", "test": "growth inhibition of S. aureus wild type versus tarO mutant, primary screen, teichoic acid synthesis inhibitors, RN4220, OD600 (AID 463173)", "details": "OD600, 18 h, stronger effect = lower value, screened at 18.75 µg/mL (by protocol)", "values": [
      {"compound": "O=C(NCCc1ccc(Cl)cc1)C(=O)NCC(c1ccco1)S(=O)(=O)c1ccc(Cl)cc1", "note": "(stereo not given)", "survival": "94%"},
      {"compound": "Cc1ccc(C)c(Nc2nn3c(=O)c4ccc(C(=O)NCc5ccccc5)cc4nc3s2)c1", "survival": "55%"},
      {"compound": "COc1ccc(F)cc1NC(=O)C1CCN(c2nc(-c3ccc(OC)c(OC)c3)no2)CC1", "survival": "48%"},
      {"compound": "Cc1ccc(NC(=S)N(Cc2ccco2)Cc2cc3cc(C)c(Cl)cc3[nH]c2=O)cc1", "survival": "82%"},
      {"compound": "Cc1cccc(C)c1NC(=O)CSc1nc2ncccc2o1", "survival": "79%"},
      {"compound": "CCC(CC)C(=O)Nc1nnc(S(=O)(=O)N2CCc3ccccc32)s1", "survival": "73%"},
      {"compound": "COc1cc2[nH]c(=O)n(CCCCCC(=O)N3CCN(c4cccc(C(F)(F)F)c4)CC3)c(=O)c2cc1OC", "survival": "83%"},
      {"compound": "Cc1nn(CC(=O)Nc2ccc(OC(F)(F)F)cc2)c(=O)c2c(C)n(-c3ccc(Cl)cc3)nc12", "survival": "25% (active)"},
      {"compound": "COc1cc(O)ccc1C1CC(=O)Nc2c1c(=O)nc(SCc1ccccc1C)n2C", "note": "(stereo not given)", "survival": "93%"},
      {"compound": "Cc1ccc(NC(=O)CN2C(=O)CCn3nc(-c4cccn4C)cc32)c(Cl)c1", "survival": "115%"},
      {"compound": "CCc1ccccc1NC(=O)c1cc(S(=O)(=O)N2CCc3ccccc32)ccc1F", "survival": "95%"},
      {"compound": "COc1cccc(/C=N/NC(=O)CSCc2ccccc2)c1O", "survival": "69%"},
      {"compound": "COc1ccc(Nc2nc(N)nc(CSc3nc4cc(OC)ccc4s3)n2)cc1", "survival": "41% (active)"},
      {"compound": "CC1=C(C(=O)Nc2ccccc2)C(c2cccnc2)n2nc(SCc3ccccc3Cl)nc2N1", "note": "(stereo not given)", "survival": "179%"},
      {"compound": "CCOc1ccc(Nc2c(S(=O)(=O)c3ccc(C)cc3)cnc3cc(OC)c(OC)cc23)cc1", "survival": "70%"},
      {"compound": "CN1CCN(c2ccc(-c3nc(-c4ccccc4)no3)cc2[N+](=O)[O-])CC1", "survival": "41% (active)"},
      {"compound": "COc1ccccc1CNC(=O)C1CCN(S(=O)(=O)c2cn(C)cn2)CC1", "survival": "0% (active)"},
      {"compound": "COc1cc(C(=O)Nc2c(C(=O)Nc3ccccc3F)oc3ccccc23)cc(OC)c1OC", "survival": "52%"},
      {"compound": "COc1ccc(-c2cc(C(F)(F)F)n3nc(C(=O)Nc4cc(C)ccc4C)cc3n2)cc1", "survival": "70%"},
      {"compound": "O=C(COC(=O)c1cc(-c2cccs2)nc2ccccc12)c1ccccc1", "survival": "45%"},
      {"compound": "COc1ccc(-c2nc(SCC(=O)NC3CCCC3)c(-c3ccc(C)cc3)[nH]2)cc1OC", "survival": "57%"},
      {"compound": "Cc1ccc(NC(=O)CSc2nncn2C)c(C)c1", "survival": "75%"},
      {"compound": "COc1ccccc1CC(=O)Nc1cccc(C)n1", "survival": "97%"},
      {"compound": "O=C(Nc1ccccc1F)NC1CCN(Cc2nnnn2Cc2ccc(F)cc2)CC1", "survival": "96%"},
      {"compound": "CC(C)c1ccc(NC(=O)CN2CCC(n3nnc4ccccc43)CC2)cc1", "survival": "69%"},
      {"compound": "COCCCNC(=O)CS(=O)Cc1nc(-c2cccc(C)c2)oc1C", "note": "(stereo not given)", "survival": "90%"},
      {"compound": "Cc1ccc(NC(=O)NCc2ccc3c(c2)CCN3C(=O)c2ccccc2)c(Cl)c1", "survival": "82%"},
      {"compound": "COc1ccc(CNC(=O)Cc2coc3ccc(C)cc23)cc1", "survival": "108%"},
      {"compound": "COc1ccc(Cn2cc(C(=O)c3ccc(C)cc3)c(=O)c3cc(OC)c(OC)cc32)cc1", "survival": "93%"},
      {"compound": "CCOc1ccc(CN2CCc3nc(N4CCN(c5ccccn5)CC4)ncc3C2)cc1OC", "survival": "120%"},
      {"compound": "COc1ccc(C(=O)Nc2ccc(-c3cc4ccccc4oc3=O)c(C)c2)cc1OC", "survival": "69%"},
      {"compound": "COc1ccc(Cl)cc1NC(=O)CSc1nnc(C)n2c1cc1occc12", "survival": "50%"},
      {"compound": "CC1(C)CC(=O)C(C=NCc2ccccc2)=C(O)C1", "survival": "95%"},
      {"compound": "CCCOc1cccc(C(=O)N(Cc2cc(OC)c(OC)c(OC)c2)C2CCS(=O)(=O)C2)c1", "note": "(stereo not given)", "survival": "43% (active)"},
      {"compound": "COc1ccc(-c2noc(CCC(=O)Nc3cccc(C)c3C)n2)cc1OC", "survival": "69%"},
      {"compound": "CCOc1ccccc1NC(=O)c1cc2c(Cl)nc3ccccc3c2s1", "survival": "41% (active)"},
      {"compound": "Cc1cc2oc(=O)cc(C)c2c2occ(-c3ccc(Cl)cc3)c12", "survival": "72%"},
      {"compound": "O=C1OC(C(=O)Nc2cccc(Br)c2)Cc2ccccc21", "note": "(stereo not given)", "survival": "54%"},
      {"compound": "CCOc1ccc(NC(c2ccc(Cl)cc2)c2nnc(-c3cccc(F)c3)o2)cc1", "note": "(stereo not given)", "survival": "90%"},
      {"compound": "COc1cn(CC(=O)Nc2cccc(C)c2)c(CN2CCCCC2)cc1=O", "survival": "85%"},
      {"compound": "COc1ccccc1N1CCN(C(=O)Cn2ncc3ccsc3c2=O)CC1", "survival": "114%"},
      {"compound": "O=C(NCc1ccccc1)c1cc2ccc3cccnc3c2[nH]1", "survival": "80%"},
      {"compound": "CC(=O)Nc1ccc(I)cc1C(=O)O", "survival": "95%"},
      {"compound": "CCCCC(c1nnnn1C(C)C)N1CCN(c2ccc(F)cc2)CC1", "note": "(stereo not given)", "survival": "85%"},
      {"compound": "Cc1ccc(SCc2nc(-c3ccc(C(=O)NCc4ccccc4Cl)cc3)oc2C)cc1", "survival": "84%"},
      {"compound": "COC(=O)c1ccc(NC(=O)CSc2nc(C)cc(C)c2C(=O)Nc2ccccc2)cc1", "survival": "44%"},
      {"compound": "Cc1ccc2c(CC(=O)Nc3cccc(C(F)(F)F)c3)coc2c1", "survival": "1% (active)"},
      {"compound": "CCC1CC(/C(C)=N/NC(N)=O)OC1=O", "note": "(stereo not given)", "survival": "71%"},
      {"compound": "Cc1ccc(C)c(NC(=O)CSc2nc(-c3ccccc3Cl)nc3c2Cc2c(CO)cnc(C)c2O3)c1", "survival": "118%"},
      {"compound": "CCOc1ccc(CCNC(=O)c2cn(C)c3ccc(S(=O)(=O)N4CCOCC4)cc3c2=O)cc1OCC", "survival": "56% (active)"},
      {"compound": "CCc1cccc(OCC(=O)Nc2ccc(S(=O)(=O)Nc3ncccn3)cc2)c1", "survival": "43% (active)"},
      {"compound": "CC1=C(C)C(=O)N(c2ccccn2)C1=O", "survival": "93%"},
      {"compound": "Cc1cc(C)c(C#N)c(SCc2cccnc2)n1", "survival": "53%"},
      {"compound": "COc1cccc(COC(=O)c2ccc(-c3nnn(Cc4cccc(OC)c4)n3)cc2)c1", "survival": "67%"},
      {"compound": "COc1ccc(Cc2nnc(SCC(N)=O)o2)cc1", "survival": "76%"}
    ]}
  ]
}
